These results are taken from PubChem BioAssay (NCI).

Compounds without any hit were thinned out: in the full panel of roughly 83,000, 20% have a hit.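 Interpretation: 100, growth as untreated; towards 0, rising growth inhibition; 0, no net growth; 0 to -100, cell death. Compounds scoring below 10 were considered active.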 A number with no mark means an inactive call. Active and inactive are the calls of the source.

For this assay, the system named is MDA-MB-468 breast. The experiment in a line: NCI-60 one-dose screen, 48 h (100 = growth as untreated, 0 = no growth, -100 = all killed). To be noted: 10 µM unless noted.
Regarding `C=Cc1cnc(Nc2ccc(OC)cc2)nc1NCCCNC(=O)C1CCC1`, the growth is 46.4%.

In the case of `Nc1ccc(-c2csc(-n3[nH]c(=O)ccc3=O)n2)cc1`, the growth is 99.3%.

Turning to `Cc1nc2sc(C(=O)Nc3ccc(Br)cc3)c(N)c2cc1C(O)c1ccccc1` (centres undefined), the growth was 12.7%.

For `O=C1O[C@@H](c2ccccc2Cl)[C@@H]2c3cc4c(cc3CCN12)OCO4`, the growth is 96.2%.

In the case of `Nc1c(C(=O)Nc2ccncc2)sc2nc3c(cc12)CCCCCC3`, the growth was 87.8%.

Regarding `COc1cccc(Oc2ccccc2NC(=O)CNC(=O)c2cccc3ccccc23)c1`, the growth was 12.1% [5 µM].

With `NNC(=O)c1nc(N)n(-c2ccc(S(N)(=O)=O)cc2)n1`, the growth is 108%.

In the case of `Cc1c(-c2cnc3ccc(Cl)cc3c2C(=O)O)nnn1-c1ccc(Cl)cc1`, the growth is 110%.

`O=C(NC1CC(F)C1)c1cc2cccnc2n1-c1ccc(Cl)c(Cl)c1` (centres undefined): the growth is 101%.

As to `CC(C)=CCC[C@@H](C)[C@H]1CC[C@@]2(C)C3=C(CC[C@]12C)[C@@]1(C)CC[C@H](O)C(C)(C)[C@@H]1CC3`, the growth was 102%.

On to `C#Cc1cccc(Oc2ccc(NC(=O)CCl)cc2)c1`, for which the growth was -7.9% [8.25 µM] (active).

`Clc1ccc(Nc2ncnc3c2sc2ncccc23)cc1`: the growth was 23%.

For `C[C@]12CC[C@@H]3c4ccc(O)c([N+](=O)[O-])c4CC[C@H]3[C@@H]1CC[C@@H]2NS(=O)(=O)c1ccc(C(F)(F)F)cc1`, the growth is 25.2%.

As for `N=C(c1ccccc1)N(Cc1ccccc1)Cc1ccccc1`, the growth was 98.2%.
